# Rows were chosen to be rich in hits. Some 9.2% of all compounds tested hit in one or more screens of this group.
# NPC1 promoter act – qHTS Assay for NPC1 Promoter Activators | Huh7 NPC1 promoter luciferase reporter, 24 h | Potency, µM (titrated, usually from 9.22 µM), for inactives: at the top dose activation, usual class: activators | 320,000 tested, 2.4% active | AID 485313, 2010; also: % of control where 0% means no effect; nearly all actives have a fitted effect of over 60% in size
#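 Compounds in DMSO were transferred onto Huh7 NPC1-luciferase reporter cells pre-incubated 2 h; after 24 h at 37 °C, Amplite reagent was dispensed and luminescence recorded 10 min later.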
# FLuc counter – qHTS profiling assay for firefly luciferase inhibitor/activator using purifed enzyme and Km concentrations of substrates (counterscreen for miR-21 project). 360,000 tested, 6.9% active. Potency, µM (top dose mostly 57.5 µM), inactives show top-dose activity change, negative = inhibition, hits mostly inhibitors. purified FLuc, Km substrates, luminescence inhibition. Luciferin 4-monooxygenase (Photinus pyralis), P08659;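 also: plate controls were vehicle for no effect and reference inhibitor for full effect; nearly all actives have a fitted effect of over 55% in size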
# Target sequence (P08659 whole entry, looked up): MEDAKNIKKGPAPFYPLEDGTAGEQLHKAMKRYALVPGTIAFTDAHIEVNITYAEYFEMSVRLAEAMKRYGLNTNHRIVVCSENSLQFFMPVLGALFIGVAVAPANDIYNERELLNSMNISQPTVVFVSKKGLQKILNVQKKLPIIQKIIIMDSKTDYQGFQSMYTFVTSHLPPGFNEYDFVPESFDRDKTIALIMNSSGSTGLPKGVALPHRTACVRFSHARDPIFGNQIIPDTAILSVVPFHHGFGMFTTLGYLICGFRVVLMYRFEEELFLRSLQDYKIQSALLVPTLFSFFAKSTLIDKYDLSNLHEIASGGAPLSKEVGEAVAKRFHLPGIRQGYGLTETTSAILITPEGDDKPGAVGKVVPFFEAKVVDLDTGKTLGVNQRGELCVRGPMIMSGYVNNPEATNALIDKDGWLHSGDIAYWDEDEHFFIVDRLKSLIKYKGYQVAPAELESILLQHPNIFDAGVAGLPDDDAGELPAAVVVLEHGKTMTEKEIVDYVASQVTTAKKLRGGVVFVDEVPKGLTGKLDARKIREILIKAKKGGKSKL
#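 Purified P. pyralis luciferase, 10 nM final, with Km-level 10 uM D-luciferin and 10 uM ATP in 50 mM Tris acetate pH 7.5, 10 mM Mg acetate, 0.01% Tween-20, 0.05% BSA; 6-point qHTS titration about 60 µM downward; luminescence read.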
# ELG1 genotox – qHTS screen for small molecules that induce genotoxicity in human embryonic kidney (HEK293T) cells expressing luciferase-tagged ELG1 | HEK293T ELG1-luciferase reporter, luminescence, 16 h | Potency, µM (titrated, usually from 46 µM), inactives show at the top dose activity change, positive = activation, hits mostly activators | 330,000 tested, 1.3% active; also: % of control where 0% means no effect; nearly all actives have a fitted effect of over 60% in size
#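 HEK293T cells expressing luciferase-tagged ELG1 were exposed to compound or DMSO vehicle for 16 hr at 37 °C and 5% CO2. Luciferase activity was then measured with ONE-Glo after 30 min at room temperature.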
# Rab9 prom act – qHTS Assay for Rab9 Promoter Activators. Huh7 Rab9 promoter-luciferase reporter, luminescence, 24 h. Potency, µM (doses to about 9.22 µM), for the others: at the highest dose activation, negative = inhibition, actives largely listed as activators. 320,000 tested, 2.8% active; also: % of control where 0% means no effect; nearly all actives have a fitted effect of over 60% in size
#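 Cells were plated at 1500 per well in reduced-serum medium with 10% FBS and left 2 h. Compound in DMSO was then added for 24 h at 37 °C. Reporter signal was read by luminescence after 10 min with luciferase detection reagent.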
# SMN2 splice up – qHTS Assay for Enhancers of SMN2 Splice Variant Expression; HEK293 SMN2-luciferase splicing reporter, luminescence, 30-36 h; Potency, µM (highest dose often 46.1 µM), inactives show at the highest dose activity change, positive = activation, actives largely listed as activators; 210,000 tested, 2.8% active; AID 1458, 2008; also: % of control where 0% means no effect; nearly all actives have a fitted effect of over 55% in size
#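 HEK293 cells carry an SMN2 minigene-luciferase reporter in which exon 7 inclusion puts luciferase in frame. Cells were seeded at 2000 cells/well, attached for 10-12 hours, then exposed to compounds for 30-36 hours at 37C before ONE-Glo luminescence.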
# ELG1 repair inh – qHTS screen for small molecules that inhibit ELG1-dependent DNA repair in human embryonic kidney (HEK293T) cells expressing luciferase-tagged ELG1. HEK293T ELG1-luciferase reporter, luminescence, 16 h; DNA damage induced by 5-fluorouridine. Potency, µM (titrated, usually from 46.1 µM), without a hit: at the highest dose activity change, negative = inhibition, most hits filed as inhibitors. 330,000 tested, 2.3% active; also: % is scaled to controls: 0 for no effect and ±100 for the full control effect; nearly all actives have a fitted effect of over 55% in size
#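 DMSO vehicle served as the neutral condition. Each well held 2,000 cells given 5-fluorouridine plus compound; after 16 hr at 37 °C/5% CO2, ONE-Glo was added and luciferase measured 30 min later.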
# * marks the source's active call; other numbers are inactive results; ? = inconclusive; · = no result shown; [ ] = remark or other dose. Calls follow the shape of the dose curve; as a rule, active = well fitted curve in the direction sought with a large enough effect; inconclusive = small, poorly fitted or top-dose-only effect, or another doubt; inactive = no such curve, though single readings can be large; an effect the other way counts as inactive or inconclusive. Potency is read from the fitted curve at half-maximal effect.
SMILES,NPC1 promoter act,FLuc counter,ELG1 genotox,Rab9 prom act,SMN2 splice up,ELG1 repair inh
CCOc1ccc(S(=O)(=O)N2CCN(C(=O)c3oc4ccc(OC)cc4c3C)CC2)cc1,-1%,11%,-7%,-7%,·,21µM*
COc1ccccc1CCNC(=O)c1ccc(Br)s1,-3%,13µM*,12%,0%,·,?
CC(OC(=O)c1nc(-c2ccccc2)n(-c2ccccc2)n1)C(=O)Nc1cc(Cl)cc(Cl)c1 (stereo not given),-3%,-5%,-1%,0%,-11%,5%
Cc1c(/C=C/C(=O)c2ccc(O)cc2)cnn1C,?,11µM*,21µM*,?,?,?
O=C(NNC(=S)Nc1ccc(F)cc1F)c1ccco1,?,-16%,11%,?,·,?
CC1CCN(c2nc3ccc(C(=O)NCCCN4CCCCC4)cc3s2)CC1,?,?,?,-40%,·,?
CC(C)c1ccc(/C=C/C(=O)O)cc1,0%,19µM*,1%,-6%,·,21%
COc1cccc(-c2ccc(SCC(=O)NC3CCCCC3)nn2)c1,0%,15µM*,-3%,12%,·,-20%
O=C(Cc1ccccc1)c1ccc(Cl)cc1,-2%,?,4%,0%,·,3%
O=C(N/N=C/c1ccncc1)c1ccccc1OCc1ccc(Br)cc1,-10%,?,-6%,-7%,-10%,7.3µM*
O=C(N/N=C/c1ccncc1)c1cccs1,19%,?,?,10%,·,?
CC(C)P(=O)(c1cccc(C(=O)O)c1)C(C)C,-3%,3%,-1%,-7%,-13%,19%
O=C(/C=C/c1ccc(-c2cccc([N+](=O)[O-])c2)o1)N1CCOCC1,?,?,?,4µM*,·,?
COc1ccc(NS(=O)(=O)c2ccc(OCC(=O)N3CCOCC3)cc2)cc1Cl,0%,4%,-4%,-7%,·,?
Cc1cc(NC(=O)c2nn(C)c(C)c2Br)no1,?,?,?,2.8µM*,·,?
Cc1ccc2nc(Cc3ccc(N)cc3)oc2c1,3.5µM*,13µM*,12µM*,3.2µM*,?,?
N#CCc1ccc(NC(=O)c2cc(S(=O)(=O)N3CCOCC3)ccc2Cl)cc1,0%,3%,-15%,-3%,·,-13%
Cc1oc(C(C)(C)C)cc1C(=O)Nc1ccc2c(c1)OCO2,22%,?,-2%,19%,·,-1%
Cc1cc(Cl)c(S(=O)(=O)N2CCN(c3ccc(F)cc3)CC2)cc1OCC(N)=O,-16%,-3%,-7%,-31%,-30%,?
CCOC(=O)N1CCC(c2cc(=O)n3[nH]c(-c4ccccc4)cc3n2)CC1,0%,-3%,2%,-1%,9%,5%
CN(c1ccccc1)S(=O)(=O)c1ccc(Cl)nc1,-6%,-1%,0%,-1%,22%,9%
CCCCc1nn2c(=O)cc(COC(=O)c3ccc4c(c3)OCO4)nc2s1,·,-8%,·,·,·,·
COc1ccc(OCC(=O)N/N=C/c2ccc(N(C)C)cc2)cc1,0%,13µM*,0%,3%,13%,18%
Cc1cccc(/C=C/c2ccccc2)n1,13µM*,·,·,11µM*,?,·
CCC(=O)NCCc1nc2cc(NC(=O)c3cccc([N+](=O)[O-])c3)ccc2n1C,?,?,?,3.5µM*,·,?
SMILES,NPC1 promoter act,FLuc counter,ELG1 genotox,Rab9 prom act,SMN2 splice up,ELG1 repair inh
CCCNC(=O)[C@H](C)NC(=O)c1ccc(Br)cc1,-4%,3%,0%,12%,13%,7%
COc1ccc(OCC(=O)N2CCN(C(=O)c3ccc(OC)c(OC)c3)CC2)cc1,·,?,·,·,-3%,·
CCC(=O)c1ccc(N2CCN(C(=O)c3ccccc3F)CC2)c(F)c1,8%,-10%,-14%,-4%,-23%,?
O=C(O)COc1ccc(C(=O)Cc2ccc3c(c2)OCCCO3)c(O)c1,-3%,27µM*,-3%,-3%,-22%,5%
O=C(c1ccco1)N1CCN(C(=S)Nc2ccc(Br)cc2Cl)CC1,-1%,-3%,-5%,0%,·,-4%
Cn1ccc(C(=O)OCC(=O)c2ccccc2)n1,11%,27µM*,?,21%,·,?
COC(=O)c1ccc(C2c3c(oc4cc(C)c(C)cc4c3=O)C(=O)N2c2ccccn2)cc1 (stereo not given),·,1%,·,·,9%,·
C/C(=N\Nc1ccc(F)cc1F)c1ccc(N2CCOCC2)cc1,?,15µM*,?,?,?,?
Cc1cc(N=Cc2c(O)n(-c3cccc(Cl)c3)c(=O)c3ccccc23)no1,-9%,2%,0%,-9%,5%,18µM*
O=C(Nc1ccc(Cl)cn1)c1ccccc1F,·,4.3µM*,·,·,16µM*,·
c1c2c(cc3sc(N4CCOCC4)nc13)OCCO2,0.4µM*,0.95µM*,0.33µM*,0.5µM*,1.1µM*,?
COc1ccc(N2CCN(C(=O)NCc3ccc(OC)c(OC)c3)CC2)cc1,?,-1%,1%,-13%,·,-3%
O=C(Nc1ccc(Cl)cc1)c1cccc(NC2=NC3CS(=O)(=O)CC3S2)c1 (stereo not given),2%,?,5%,-1%,·,2%
Cc1ccc(NC(=O)c2ccc(OC(F)F)cc2)cc1S(=O)(=O)N(C)C,8%,9.5µM*,1%,0%,-55%,?
O=C1c2ccccc2-c2nnc(-c3ccc(F)cc3)cc21,?,0.43µM*,?,0.32µM*,2.5µM*,?
COC(=O)c1cc(NC(=O)c2cc(-c3ccc(C(F)(F)F)cc3)oc2C(F)(F)F)ccc1N1CCOCC1,-6%,1%,-11%,-12%,·,?
O=C(Nc1ccc(Cl)cc1)c1nc[nH]c1C(=O)NCCCNC(=O)c1[nH]cnc1C(=O)Nc1ccc(Cl)cc1,·,·,-3%,·,·,2.6µM*
CCCN1C(=O)c2cc(C(=O)Nc3ccccc3C)ccc2C1Nc1ccccc1C (stereo not given),1%,2%,-7%,-15%,·,23µM*
O=C(NNC(=O)c1ccc(F)cc1F)c1ccc2c(c1)OCO2,24%,?,?,3.2µM*,?,?

# Bioassay records deposited in PubChem by National Center for Advancing Translational Sciences (NCATS).
